Each structure is given as a SMILES string. Unmarked numbers belong to inactive results. No rule for the calls is given here.

The subject of this test is Botulinum neurotoxin type F light chain protease (Clostridium botulinum). Briefly: Botulinum neurotoxin type F light chain protease inhibition, multiplex microsphere flow cytometry, validation set (AID 588459). The note with it: multiplex microsphere protease substrate cleavage assay, at 10 µM, stronger effect = higher value.
For `Cc1ncoc1C(=O)N1CCCC(C(=O)c2ccc(-c3ccccc3)c(F)c2)C1` (stereo not given), the inhibition (commonly the relative decrease from the control value, in per cent) is -2.3%.
Under `Cc1c(OC(=O)CNC(=O)OC(C)(C)C)ccc2c3c(c(=O)oc12)CCC3` stands -2.7%; under `CCN1C(=O)C(CC(=O)Nc2ccc(F)cc2)N(Cc2ccc3c(c2)OCO3)C1=S` (stereo not given), -1.3%.
Under `Cc1ccc(-n2cc(CNCCN3CCOC3=O)c(-c3ccc(F)cc3)n2)cc1` stands -3.2%.
Under `CC(C)NS(=O)(=O)c1ccc(OCC(=O)Nc2cccc(F)c2)cc1` stands -3.9%; under `COc1cccc(-n2c(C)c3c(OC)cccc(=O)c3c2C)c1`, -8.1%; under `CCCC(=O)O[C@]1(C(=O)CCl)[C@@H](C)C[C@H]2[C@@H]3CCC4=CC(=O)C=C[C@]4(C)[C@@]3(F)C(=O)C[C@@]21C`, 0.9%.
Take `CN(C(=O)C(Cl)Cl)c1ccc(OC(=O)c2ccco2)cc1`: the inhibition was 1.7%.
For `CC(C)(C)NCC(O)COc1cccc2c1C[C@H](O)[C@H](O)C2` (stereo not given in full), the inhibition was -2.3%.
Regarding `CC12CCC(C(=O)N3CCCCC3)([C@H](Br)C1=O)C2(C)C` (stereo not given in full), the inhibition was -3.4%.
In the case of `Nc1cccc(C(=O)O)c1`, the inhibition is -0.6%.
As for `O=C(CS(=O)(=O)c1ccccc1)c1ccc2c(c1)OCCO2`, the inhibition was 3.2%.
Take `CCC(NC(C)C)C(O)c1ccc(O)c(O)c1` (stereo not given): the inhibition was -5.4%.
The value for `Cc1cc(=O)c2c(O)c(O)ccc2o1` was 1.8%; that for `CCc1cc(=O)oc2cc(OCc3nn[nH]n3)ccc12` was -0.5%.
The value for `Nc1ccc(-c2nc3ncccc3o2)c(Cl)c1` was -2.1%.
Under `CCc1cc2c(=O)c(-c3nc(C)cs3)coc2cc1OC(C)C(=O)NCCO` (stereo not given) stands -3.3%; under `C=CCN1C(=O)c2oc3ccccc3c(=O)c2C1c1ccc(O)c(OC)c1` (stereo not given), -1.5%; under `Cc1nc2cc3ccccc3cc2c(=O)[nH]1`, -2%.
For `O=C(O)C1CCN(C(=O)COc2ccc3c4c(c(=O)oc3c2)CCC4)CC1`, the inhibition was 3%.
Under `COc1ccc(C(=O)Nc2cccnc2)cc1C(=O)Nc1cccnc1` stands 2.9%; under `C[C@]12C[C@H](O)[C@H]3[C@@H](CCC4=CC(=O)CC[C@@]43C)[C@@H]1CC[C@@H]2C(=O)CO`, 0.1%; under `COc1cccc(OCc2nnc(-c3cccs3)o2)c1`, 1.2%.
The value for `Cc1ccc(S(=O)(=O)N[C@@H](Cc2ccccc2)C(=O)CCl)cc1` was -3.3%; that for `O=C(CCSc1ccccc1)N1CCCC1` was 1.2%.
The value for `O=C(NC1CC1)C1CCN(C2CCN(C(=O)Cc3ccc(F)cc3)CC2)CC1` was -2.4%; that for `COc1ccc(C(Cl)=C(c2ccc(OC)cc2)c2ccc(OC)cc2)cc1` was 1.5%.
`COc1ccc2oc(C)c(C(N)=O)c2c1`: the inhibition was -1.6%.
The value for `CCc1cc(-c2[nH]ncc2-c2ccc3c(c2)OCO3)c(O)cc1O` was -0.4%; that for `COC(=O)c1ccc(NC(=O)c2ccccc2SC)cc1` was -4.7%.
The value for `O=C(COc1ccccc1)N1CCN(c2ccccc2)CC1` was -3.8%; that for `CN=C1c2cc3cc(OC)ccc3n2CCN1C` was -1.5%; that for `CC1(C)CC(=O)C(C2=NC(C)(C)Cc3ccccc32)=C(O)C1` was 0%.
For `CC(C)N(C(=O)Cc1ccccc1[N+](=O)[O-])C(C)C`, the inhibition is -0.6%.
The value for `Cc1nc2sccn2c(=O)c1CCN1CCC(=C(c2ccc(F)cc2)c2ccc(F)cc2)CC1` was -6%; that for `Cn1c(=O)[nH]c(=O)c2c1ncn2CCN1CCOCC1` was 3.5%; that for `CSc1cccc(NC(=O)/C=C/c2ccccc2)c1` was -0.9%.
Under `CCOC(=O)c1cnc2ccc(C(=O)OC)cc2c1Nc1ccc2c(c1)OCCO2` stands -0.5%.
The value for `O=C(c1ccc([N+](=O)[O-])cc1)N1CCSC1c1ccccc1Cl` (stereo not given) was -3.8%.
On to `CCCNC(=O)NS(=O)(=O)c1ccc(Cl)cc1`, for which the inhibition was 5.6%.

The record behind these values is PubChem BioAssay.
